This note sets out measurements from PubChem BioAssay (NCI).

Each structure is given as a SMILES string. About 83,000 compounds went through this panel and 20% of them were active in at least one assay; those are over-represented in the sample as a whole.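 How to read the values: 0–100, growth inhibition (40 = 60% inhibited); 0, no net growth; -100 to 0, cell death (-40 = 40% of starting cells died; -100 = all dead).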 A number with no mark means an inactive call. The source made the active and inactive calls. The calls were made as follows: active = growth percent below 10; inactive = the rest.

The subject of one assay is SF-268 CNS. Kind of assay: NCI-60 one-dose screen, 48 h (100 = growth as untreated, 0 = no growth, -100 = all killed). The settings on record: 10 µM unless noted.
Take `COc1ccc(-c2nnc(SCC(=O)Nc3ccc(C(=O)/C=C/c4cc(OC)c(OC)c(OC)c4)cc3)n2-c2ccccc2)cc1OC`: the growth was -52.2% [100 µM] (active).

On to `COc1ccc2cn3c4ccc(O)cc4[nH]c(=O)c3c2c1`, for which the growth is 21%.

As to `COc1ccc(/C=N/c2cc(C(C)(C)C)nn2-c2ccccc2)cc1`, the growth is 101%.

On to `CCCCCCCCCCC1OC(C)CC(C)O1` (stereo not given), for which the growth was 96%.

Take `S=C(N/N=C/c1cc(Cl)cc(Cl)c1)NC12CC3CC(CC(C3)C1)C2`: the growth is 64.6%.

Take `CCOC1=C(Cl)C(=O)C(OCC)=C(Cl)C1=O`: the growth is 107%.

Regarding `COC(=O)/C=C1/CCCCC1(C)C(=O)OC` (stereo not given), the growth was 110%.

For the compound `CCCCCCCCCCC(C[N+](C)(C)C/C=C/c1ccccc1)C(O)c1ccccc1` (stereo not given), the growth is -0.479% (active).

`C=CC1CN2CCC1CC2C(O)c1ccnc2ccc(OC)cc12` (stereo not given): the growth is 103%.

On to `CC(=O)c1ccc2c(c1)c1ccccc1n2C`, for which the growth is 101%.

On to `CC(=O)Nc1nc(C)c(C(=O)NNS(=O)(=O)c2ccccc2)s1`, for which the growth is 117%.

In the case of `Cc1cc2cn3c4ccc(O)cc4nc(N)c3c2cc1C`, the growth is 12.9%.

`COc1cc(-c2nn(-c3ccc(NC(=O)Nc4ccc(Cl)c(Cl)c4)cc3)cc2-c2ccncc2)ccc1Cl`: the growth is 44.3%.

For the compound `CCOC(=O)c1sc(NS(=O)(=O)c2ccccc2)nc1C`, the growth was 114%.

For `Clc1ccc(I)c2ccccc12`, the growth is 101%.

As for `N#Cc1c2cccnc2c2nnc3cc(Cl)c(Cl)cc3n12`, the growth is 16.8%.

In the case of `COc1ccc(C(=O)NCCNc2nccc(-c3c(-c4ccc(F)cc4)nc4sccn34)n2)cc1`, the growth was 59.2%.

In the case of `CC(O)CN(CC(C)O)N(CC(C)O)CC(C)O` (stereo not given), the growth is 110%.

For the compound `O=C(Nc1ccc(-n2cc(-c3ccncc3)c(-c3ccc(Cl)c(O)c3)n2)cc1)c1cc(C(F)(F)F)cc(C(F)(F)F)c1`, the growth was 61.8%.

As for `COc1cc(-c2nn(-c3ccc(NC(=O)c4cc(Cl)cc(Cl)c4)cc3)cc2-c2ccncc2)ccc1Cl`, the growth is 76.9%.

On to `CCCCCCC(C)N(CC(C)(C)O)C(=O)c1ccc([N+](=O)[O-])cc1` (stereo not given), for which the growth was 110%.

As for `COc1cc(-c2nn(-c3ccc(NC(=O)c4ccc(Cl)c(Cl)c4)cc3)cc2-c2ccncc2)ccc1Cl`, the growth is 67.6%.

Regarding `COC(=O)[C@@H]1[C@H](O)[C@H](C)[C@H](O)[C@H](C)/C=C\C=C(C)C(=O)Nc2c(C)c(OC(C)=O)c3c(c2O)C(=O)C(C)=C2OCOC(=C23)C(C)=C[C@@](C)(O)[C@H](O)[C@@H](C)[C@H]1OC(C)=O`, the growth was 108%.

Take `C/C(=C\c1ccc2ccccc2c1)[N+](=O)[O-]`: the growth was 21%.

Regarding `Cc1cc2cn3c4ccc(O)cc4[nH]c(=O)c3c2cc1C`, the growth was 15.4%.

With `COc1ccc(C(=O)N2N=C(c3ccc(Br)cc3)CC2c2cn(-c3ccccc3)nc2-c2ccccc2)cc1` (stereo not given), the growth is 71.9%.

As to `O=CN/N=C/c1ccc(Cl)c([N+](=O)[O-])c1`, the growth was 21.5%.

On to `O=C1CCNC1`, for which the growth was 111%.

As for `O=c1[nH]c2cc(O)ccc2n2cc3c(F)cccc3c12`, the growth is 19.4%.

For the compound `O=C(CCC(=O)N(CCO)CCO)N(CCO)CCO`, the growth is 108%.

In the case of `O=C(CCl)NC1c2ccccc2Oc2ccccc21`, the growth is 64.4%.

As for `CC(=O)N1CCN(CCNC(=O)n2cc(-c3ccncc3)c(-c3cc(O)cc(Cl)c3)n2)CC1`, the growth was 96%.

`CC(C)OCC1CO1` (stereo not given): the growth was 99.9%.

As to `Oc1ccc(Br)cc1/C=N/NC(=S)NC12CC3CC(CC(C3)C1)C2`, the growth was 8.34% (active).

Consider `CC(=O)N1CCN(CCNC(=O)n2cc(-c3ccncc3)c(-c3ccc(O)c(Cl)c3)n2)CC1`, for which the growth was 107%.

`CCOC(=O)/C(C#N)=C(/CC)OCC`: the growth is 93.1%.

Regarding `O=C1Nc2c(c(=O)n(-c3ccccc3)c3ccccc23)C(c2ccc(Cl)cc2)N1` (stereo not given), the growth is 70.9%.

In the case of `N=C(c1ccccc1)N(Cc1ccccc1)Cc1ccccc1`, the growth was 103%.

As for `COc1cccc(NC(=O)NCCNc2nccc(-c3c(-c4ccc(F)cc4)nc4sccn34)n2)c1`, the growth was 84.2%.

In the case of `Cc1ccc(NC(=O)CCl)cc1Cl`, the growth is 103%.

A further assay concerns SF-295 CNS. The assay is described as above. Particulars: 10 µM unless noted.
Take `COc1ccc(-c2nnc(SCC(=O)Nc3ccc(C(=O)/C=C/c4cc(OC)c(OC)c(OC)c4)cc3)n2-c2ccccc2)cc1OC`: the growth is -86.2% [100 µM] (active).

Turning to `COc1ccc2cn3c4ccc(O)cc4[nH]c(=O)c3c2c1`, the growth was 0.201% (active).

As to `COc1ccc(/C=N/c2cc(C(C)(C)C)nn2-c2ccccc2)cc1`, the growth was 96.6%.

In the case of `CCCCCCCCCCC1OC(C)CC(C)O1` (stereo not given), the growth was 109%.

Take `S=C(N/N=C/c1cc(Cl)cc(Cl)c1)NC12CC3CC(CC(C3)C1)C2`: the growth was 35.1%.

With `CCOC1=C(Cl)C(=O)C(OCC)=C(Cl)C1=O`, the growth is 96.4%.

In the case of `COC(=O)/C=C1/CCCCC1(C)C(=O)OC` (stereo not given), the growth is 120%.

Take `CCCCCCCCCCC(C[N+](C)(C)C/C=C/c1ccccc1)C(O)c1ccccc1` (stereo not given): the growth was 35.6%.

Take `C=CC1CN2CCC1CC2C(O)c1ccnc2ccc(OC)cc12` (stereo not given): the growth is 91.6%.

For the compound `CC(=O)c1ccc2c(c1)c1ccccc1n2C`, the growth was 85.8%.

`CC(=O)Nc1nc(C)c(C(=O)NNS(=O)(=O)c2ccccc2)s1`: the growth is 132%.

`Cc1cc2cn3c4ccc(O)cc4nc(N)c3c2cc1C`: the growth is 1.42% (active).

For the compound `COc1cc(-c2nn(-c3ccc(NC(=O)Nc4ccc(Cl)c(Cl)c4)cc3)cc2-c2ccncc2)ccc1Cl`, the growth is 3.1% (active).

Regarding `CCOC(=O)c1sc(NS(=O)(=O)c2ccccc2)nc1C`, the growth was 133%.

For `Clc1ccc(I)c2ccccc12`, the growth is 102%.

Regarding `N#Cc1c2cccnc2c2nnc3cc(Cl)c(Cl)cc3n12`, the growth was 80.8%.

With `COc1ccc(C(=O)NCCNc2nccc(-c3c(-c4ccc(F)cc4)nc4sccn34)n2)cc1`, the growth was 61.6%.

`CC(O)CN(CC(C)O)N(CC(C)O)CC(C)O` (stereo not given): the growth is 101%.

For the compound `O=C(Nc1ccc(-n2cc(-c3ccncc3)c(-c3ccc(Cl)c(O)c3)n2)cc1)c1cc(C(F)(F)F)cc(C(F)(F)F)c1`, the growth was 25%.

For `COc1cc(-c2nn(-c3ccc(NC(=O)c4cc(Cl)cc(Cl)c4)cc3)cc2-c2ccncc2)ccc1Cl`, the growth is -1.01% (active).

For the compound `CCCCCCC(C)N(CC(C)(C)O)C(=O)c1ccc([N+](=O)[O-])cc1` (stereo not given), the growth is 88.6%.

For the compound `COc1cc(-c2nn(-c3ccc(NC(=O)c4ccc(Cl)c(Cl)c4)cc3)cc2-c2ccncc2)ccc1Cl`, the growth was -42.3% (active).

For `COC(=O)[C@@H]1[C@H](O)[C@H](C)[C@H](O)[C@H](C)/C=C\C=C(C)C(=O)Nc2c(C)c(OC(C)=O)c3c(c2O)C(=O)C(C)=C2OCOC(=C23)C(C)=C[C@@](C)(O)[C@H](O)[C@@H](C)[C@H]1OC(C)=O`, the growth was 118%.

Consider `C/C(=C\c1ccc2ccccc2c1)[N+](=O)[O-]`, for which the growth is 92.2%.

For `Cc1cc2cn3c4ccc(O)cc4[nH]c(=O)c3c2cc1C`, the growth was 9.25% (active).

Regarding `COc1ccc(C(=O)N2N=C(c3ccc(Br)cc3)CC2c2cn(-c3ccccc3)nc2-c2ccccc2)cc1` (stereo not given), the growth was 70.9%.

Take `O=CN/N=C/c1ccc(Cl)c([N+](=O)[O-])c1`: the growth is 3.88% (active).

For the compound `O=C1CCNC1`, the growth was 108%.

With `O=c1[nH]c2cc(O)ccc2n2cc3c(F)cccc3c12`, the growth was 15.4%.

As to `O=C(CCC(=O)N(CCO)CCO)N(CCO)CCO`, the growth was 96.4%.

For `O=C(CCl)NC1c2ccccc2Oc2ccccc21`, the growth was 81.2%.

As for `CC(=O)N1CCN(CCNC(=O)n2cc(-c3ccncc3)c(-c3cc(O)cc(Cl)c3)n2)CC1`, the growth was 80.5%.

Consider `CC(C)OCC1CO1` (stereo not given), for which the growth was 78.2%.

On to `Oc1ccc(Br)cc1/C=N/NC(=S)NC12CC3CC(CC(C3)C1)C2`, for which the growth is 17%.

Turning to `CC(=O)N1CCN(CCNC(=O)n2cc(-c3ccncc3)c(-c3ccc(O)c(Cl)c3)n2)CC1`, the growth was 130%.

With `CCOC(=O)/C(C#N)=C(/CC)OCC`, the growth is 101%.

With `O=C1Nc2c(c(=O)n(-c3ccccc3)c3ccccc23)C(c2ccc(Cl)cc2)N1` (stereo not given), the growth was 65.3%.

With `N=C(c1ccccc1)N(Cc1ccccc1)Cc1ccccc1`, the growth is 59.2%.

In the case of `COc1cccc(NC(=O)NCCNc2nccc(-c3c(-c4ccc(F)cc4)nc4sccn34)n2)c1`, the growth is 103%.

For the compound `Cc1ccc(NC(=O)CCl)cc1Cl`, the growth was 81.2%.
